# Experimental data from PMC7862700, “An all-to-all approach to the identification of sequence-specific readers for epigenetic DNA modifications on cytosine”.
# Assays:
# Experiment in all cases: DAPPL (digital affinity profiling via proximity ligation, sequencing); 10 mM Tris-HCl pH 7.5, 50 mM NaCl, 1 mM DTT, 4% glycerol, room temperature, 30 min; GST-TFs on glutathione beads, 16-mer random dsDNA library, 0.1% formaldehyde crosslink after washing; high values mean tight binding
# Details in all cases: protein: recombinant; tags: N-terminal GST; dsDNA, one strand shown
# ETV1 = ETV1 (Homo sapiens, UniProt P50549 1-477)
# Sequence of ETV1 (P50549 whole entry, the tested form may be a part): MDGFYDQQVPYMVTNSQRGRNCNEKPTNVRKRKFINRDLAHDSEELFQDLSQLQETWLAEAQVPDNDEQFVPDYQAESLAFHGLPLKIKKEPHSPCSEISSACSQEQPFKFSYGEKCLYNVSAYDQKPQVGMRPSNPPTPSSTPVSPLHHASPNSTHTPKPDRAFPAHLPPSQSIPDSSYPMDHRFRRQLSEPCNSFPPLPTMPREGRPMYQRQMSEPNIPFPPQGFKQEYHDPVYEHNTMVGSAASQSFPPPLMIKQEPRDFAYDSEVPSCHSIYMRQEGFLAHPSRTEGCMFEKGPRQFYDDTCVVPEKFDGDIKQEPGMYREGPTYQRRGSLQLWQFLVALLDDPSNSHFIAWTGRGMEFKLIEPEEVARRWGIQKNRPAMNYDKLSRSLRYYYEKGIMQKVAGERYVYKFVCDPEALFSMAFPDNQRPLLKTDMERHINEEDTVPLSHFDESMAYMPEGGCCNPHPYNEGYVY
# In short: (§1)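 Sequencing on an Illumina NextSeq500 followed washing, crosslinking with 0.1% formaldehyde, proximity ligation (BsaI/T4 ligase, 1 h, 37 °C) and PCR amplification of pools that had been incubated for 30 min at room temperature with 200 nmole of a random double-stranded 16-mer DNA library in Tris/NaCl/DTT/glycerol buffer. Each pool held DNA-barcoded human transcription factors, expressed in yeast as GST fusions and captured on glutathione beads, plus a tag-only sample. Binding signal is a hexamer's read frequency for a factor divided by its frequency in the tag-only sample.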
# ERF = target: T1, ERF (Homo sapiens, UniProt P50548 1-548)
# T1 sequence: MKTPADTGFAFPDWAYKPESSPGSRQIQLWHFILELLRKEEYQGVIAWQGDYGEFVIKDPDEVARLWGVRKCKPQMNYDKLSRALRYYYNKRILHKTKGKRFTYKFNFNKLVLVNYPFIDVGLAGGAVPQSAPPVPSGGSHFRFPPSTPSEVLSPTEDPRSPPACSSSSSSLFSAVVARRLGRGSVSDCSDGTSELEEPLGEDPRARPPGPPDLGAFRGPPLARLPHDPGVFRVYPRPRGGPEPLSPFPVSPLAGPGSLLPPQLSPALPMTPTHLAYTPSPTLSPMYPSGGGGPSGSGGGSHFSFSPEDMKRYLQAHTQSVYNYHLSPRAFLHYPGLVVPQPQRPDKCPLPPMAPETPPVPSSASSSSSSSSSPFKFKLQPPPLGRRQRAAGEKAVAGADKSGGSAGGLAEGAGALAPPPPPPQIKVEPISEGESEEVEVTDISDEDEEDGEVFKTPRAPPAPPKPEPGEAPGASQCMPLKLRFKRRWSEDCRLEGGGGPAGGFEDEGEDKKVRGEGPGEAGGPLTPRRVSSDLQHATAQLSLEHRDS
# In short: as §1
# ETV3L = target: T2, ETV3L (Homo sapiens, UniProt Q6ZN32 1-361)
# T2 sequence: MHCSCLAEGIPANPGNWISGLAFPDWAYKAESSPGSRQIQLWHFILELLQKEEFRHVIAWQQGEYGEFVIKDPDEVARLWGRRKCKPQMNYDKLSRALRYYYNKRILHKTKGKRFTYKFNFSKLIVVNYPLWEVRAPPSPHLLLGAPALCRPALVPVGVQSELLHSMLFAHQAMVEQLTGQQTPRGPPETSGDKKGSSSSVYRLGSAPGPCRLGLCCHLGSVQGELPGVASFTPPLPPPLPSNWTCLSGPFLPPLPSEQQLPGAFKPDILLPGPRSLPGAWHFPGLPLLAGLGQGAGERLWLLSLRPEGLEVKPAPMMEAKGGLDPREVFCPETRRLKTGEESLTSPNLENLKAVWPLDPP
# In short: as §1
# ETS2 = target: T3, ETS2 (Homo sapiens, UniProt P15036 1-469)
# T3 sequence: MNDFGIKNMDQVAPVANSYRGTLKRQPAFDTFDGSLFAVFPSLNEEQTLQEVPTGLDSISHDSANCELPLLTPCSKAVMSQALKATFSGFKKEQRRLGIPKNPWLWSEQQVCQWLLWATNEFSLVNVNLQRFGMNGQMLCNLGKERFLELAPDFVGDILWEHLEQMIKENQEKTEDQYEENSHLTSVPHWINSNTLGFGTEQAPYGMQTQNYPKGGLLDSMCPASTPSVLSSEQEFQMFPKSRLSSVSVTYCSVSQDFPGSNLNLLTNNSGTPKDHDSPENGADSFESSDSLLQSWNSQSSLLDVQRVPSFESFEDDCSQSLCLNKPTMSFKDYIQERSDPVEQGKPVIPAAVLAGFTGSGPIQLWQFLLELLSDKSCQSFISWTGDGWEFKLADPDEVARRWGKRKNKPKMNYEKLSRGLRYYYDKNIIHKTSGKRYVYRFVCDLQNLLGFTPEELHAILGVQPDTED
# In short: as §1
# SPDEF = target: T4, SPDEF (Homo sapiens, UniProt O95238 1-335)
# T4 sequence: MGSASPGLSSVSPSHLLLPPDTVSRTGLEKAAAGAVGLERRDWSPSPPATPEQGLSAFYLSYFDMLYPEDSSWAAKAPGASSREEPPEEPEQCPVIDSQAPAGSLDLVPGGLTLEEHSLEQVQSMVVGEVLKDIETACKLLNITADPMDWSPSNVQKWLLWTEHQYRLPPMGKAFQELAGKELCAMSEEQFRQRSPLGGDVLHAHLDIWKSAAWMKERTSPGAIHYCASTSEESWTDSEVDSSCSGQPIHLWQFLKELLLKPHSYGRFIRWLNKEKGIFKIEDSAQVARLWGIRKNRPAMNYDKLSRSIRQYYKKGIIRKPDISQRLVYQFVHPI
# In short: as §1
# ETV7 = target: T5, ETV7 (Homo sapiens, UniProt Q9Y603 1-341)
# T5 sequence: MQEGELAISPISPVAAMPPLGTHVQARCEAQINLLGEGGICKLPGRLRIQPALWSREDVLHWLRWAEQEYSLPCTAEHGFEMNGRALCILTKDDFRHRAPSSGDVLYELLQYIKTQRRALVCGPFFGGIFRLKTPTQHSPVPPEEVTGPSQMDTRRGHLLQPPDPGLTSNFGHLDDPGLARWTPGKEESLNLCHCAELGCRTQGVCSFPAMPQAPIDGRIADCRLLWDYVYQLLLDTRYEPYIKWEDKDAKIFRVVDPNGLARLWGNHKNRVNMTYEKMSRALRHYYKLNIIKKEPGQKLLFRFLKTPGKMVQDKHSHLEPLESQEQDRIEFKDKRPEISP
# In short: as §1
# ELF5 = target: T6, ELF5 (Homo sapiens, UniProt Q9UKW6-2 1-255)
# T6 sequence: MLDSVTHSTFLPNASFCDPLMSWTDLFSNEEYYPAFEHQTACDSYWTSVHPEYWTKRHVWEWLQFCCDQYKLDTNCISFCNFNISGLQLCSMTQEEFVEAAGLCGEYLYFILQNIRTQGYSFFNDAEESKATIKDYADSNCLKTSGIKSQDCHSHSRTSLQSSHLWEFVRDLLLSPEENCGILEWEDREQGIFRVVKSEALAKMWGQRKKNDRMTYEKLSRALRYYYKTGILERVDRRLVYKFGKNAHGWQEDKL
# In short: as §1
# ETV3 = target: T7, ETV3 (Homo sapiens, UniProt P41162-2 1-143)
# T7 sequence: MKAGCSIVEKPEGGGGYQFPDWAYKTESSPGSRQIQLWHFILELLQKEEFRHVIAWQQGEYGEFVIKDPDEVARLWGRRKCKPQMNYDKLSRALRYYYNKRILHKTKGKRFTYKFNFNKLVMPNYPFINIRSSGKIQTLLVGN
# In short: as §1
# ETV6 = ETV6 (Homo sapiens, UniProt P41212 1-452)
# Sequence of ETV6 (P41212 whole entry): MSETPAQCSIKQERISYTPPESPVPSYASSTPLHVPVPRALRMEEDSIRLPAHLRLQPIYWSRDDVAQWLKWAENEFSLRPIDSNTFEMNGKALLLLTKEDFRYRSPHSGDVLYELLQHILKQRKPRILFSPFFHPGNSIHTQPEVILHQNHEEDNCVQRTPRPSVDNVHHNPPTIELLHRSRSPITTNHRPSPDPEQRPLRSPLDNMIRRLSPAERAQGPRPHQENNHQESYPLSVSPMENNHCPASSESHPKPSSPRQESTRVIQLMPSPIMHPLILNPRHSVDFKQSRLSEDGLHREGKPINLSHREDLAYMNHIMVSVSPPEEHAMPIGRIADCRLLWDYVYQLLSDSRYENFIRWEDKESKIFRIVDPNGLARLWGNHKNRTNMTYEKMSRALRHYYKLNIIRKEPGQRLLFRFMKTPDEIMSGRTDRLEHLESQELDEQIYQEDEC
# In short: as §1
sequence,measurement,setting,value
GTTCCA,binding signal,ETV1,"1.06 fold enrichment (6-mer frequency, TF over GST control)"
same,binding signal,ERF,"1 fold enrichment (6-mer frequency, TF over GST control)"
same,binding signal,ETV3L,"1.04 fold enrichment (6-mer frequency, TF over GST control)"
same,binding signal,ETS2,"1.13 fold enrichment (6-mer frequency, TF over GST control)"
same,binding signal,SPDEF,"1.1 fold enrichment (6-mer frequency, TF over GST control)"
same,binding signal,ETV7,"1.12 fold enrichment (6-mer frequency, TF over GST control)"
same,binding signal,ELF5,"1.07 fold enrichment (6-mer frequency, TF over GST control)"
same,binding signal,ETV3,"1.04 fold enrichment (6-mer frequency, TF over GST control)"
same,binding signal,ETV6,"1.04 fold enrichment (6-mer frequency, TF over GST control)"
